# Results from ChEMBL document CHEMBL4296182, “CO-ADD screening of NIH NCI Diversity Set V”.
# For part of these data: Measured potencies and affinities stand elsewhere.
# Legend:
# Staphylococcus aureus = test: Antibacterial activity against Staphylococcus aureus MRSA ATCC 43300 (CO-ADD:GP_020); MIC in CAMBH media using NBS plates, by Resazurin F(560/590); assay type: functional; details: Concentration 20 uM, ASSAY_TEST Inhibition of Bacterial Growth, detection method Resazurin, Fluorescence (ex560/em590), MEDIA CAMHB, plate type 384well, CORNING #3640, time 18 hr
# Acinetobacter baumannii = test: Antibacterial activity against Acinetobacter baumannii ATCC 19606 (CO-ADD:GN_034); MIC in CAMBH media using NBS plates, by Resazurin F(560/590); assay type: functional; details: Concentration 20 uM, ASSAY_TEST Inhibition of Bacterial Growth, detection method Resazurin, Fluorescence (ex560/em590), MEDIA CAMHB, plate type 384well, CORNING #3640, time 18 hr
# Escherichia coli = test: Antibacterial activity against Escherichia coli ATCC 25922 (CO-ADD:GN_001); MIC in CAMBH media using NBS plates, by Resazurin F(560/590); assay type: functional; details: Concentration 20 uM, ASSAY_TEST Inhibition of Bacterial Growth, detection method Resazurin, Fluorescence (ex560/em590), MEDIA CAMHB, plate type 384well, CORNING #3640, time 18 hr
# Klebsiella pneumoniae = details: Concentration 20 uM; ASSAY_TEST Inhibition of Bacterial Growth; detection method Absorption (OD600); MEDIA CAMHB; plate type 384well; NBS; CORNING #3640; time 18 hr
# Candida albicans = details: 20 µM
# Cryptococcus neoformans = details: Concentration 20 uM; ASSAY_TEST Inhibition of Fungal Growth; detection method Resazurin; Absorption (OD600-OD570); plate type 384well; NBS; CORNING #3640
Structure (SMILES),Inhibition (Staphylococcus aureus),Inhibition (Acinetobacter baumannii),Inhibition (Escherichia coli),Inhibition (Klebsiella pneumoniae),Inhibition (Candida albicans),Inhibition (Cryptococcus neoformans)
O=c1c2ccccc2ncn1-c1ccc(Cl)cc1,11.71%,-18.47%,12.96%,4.73%,3.91%,-12.39%
COC(=O)C1(C)Cc2cc(OC(C)=O)c(OC(C)=O)cc2N1 (centres undefined),12.77%,0.02%,8.98%,5.52%,-3.71%,-8.65%
O=C(O)c1cccc2c1C(=O)c1cccc3snc-2c13,11.24%,8.28%,-4.32%,2.89%,21.9%,-0.5%
O=C1CSCc2nc3ccccc3n21,4.29%,-8.34%,5.14%,18.88%,1.65%,-7.32%
Nc1nc(N)c(/N=N/c2ccc(S(N)(=O)=O)cc2)c(O)n1,11.8%,-8.6%,-8.26%,23.84%,0.97%,-15.08%
Cc1ccc(/N=N/c2c(N)nn(-c3ccccc3)c2N)cc1,4.28%,-1.05%,11.08%,11.62%,9.14%,-17.06%
CN(C)c1ccc(/C=N/NC(=O)c2cnc3ccccc3c2)cc1,17.84%,9.63%,3.71%,14.91%,2.44%,3.68%
CC(C)(C)c1ccc(NS(=O)(=O)c2ccc(N)cc2)cc1,8.8%,3.26%,-6.26%,16.84%,3.64%,-7.4%
Cn1ncc2c(NCc3ccccc3)ncnc21,5.23%,-15.8%,13.47%,1.24%,-0.05%,-9.92%
Oc1ccc(Nc2ccc3ccccc3c2)cc1,-6.35%,-10.62%,-3.9%,4.89%,3.31%,-6.09%
CCOc1ccc(NC(=O)c2cc3ccccc3cc2O)cc1,-0.31%,-4.15%,-2.29%,2.5%,7.38%,-4.09%
CC(=O)OCCn1c([N+](=O)[O-])cnc1/C=[N+](\[O-])C1CCCCC1,22.69%,11.41%,8.05%,25.14%,4.46%,-10.83%
c1ccc(-c2nnc(-c3ccccn3)[nH]2)nc1,12.66%,11.56%,-1.7%,7.68%,4.71%,-5.04%
c1ccc(-n2c3ccccc3c3ccccc32)cc1,0.65%,-3.58%,6.48%,0.88%,5.95%,11.23%
CC(C)COc1nc2c(c(=O)n(C)c(=O)n2C)n1C,-1.72%,11.63%,12.8%,5.36%,2.67%,-14.97%
O=C(c1cccnc1)N1CCN(c2ccccc2Cl)CC1,7.8%,-13.63%,10.26%,11.81%,2.66%,-13.57%
C=CCSc1n[nH]c(-c2cccs2)n1,7.65%,11.99%,1.25%,19.42%,2.69%,-4.46%
CN1CCN(C2=NCCO2)CC1,4.85%,-15.45%,15.25%,13.16%,3.03%,6.31%
CN1CCC(=C2c3ccccc3C(O)c3ccccc32)CC1 (centres undefined),1.61%,-19.91%,15.16%,2.29%,0.03%,-16.59%
Cc1nc2ccccc2nc1N1CCCC1,12.43%,-3.73%,4.2%,6.96%,2.02%,-9.29%
c1ccc2[nH]c(-c3ccncc3)nc2c1,11.19%,-5.55%,7.11%,18.73%,-0.07%,-8.67%
NC(=O)CCC(C(=O)O)N1C(=O)c2ccc(O)cc2C1=O (centres undefined),8.42%,13.26%,-2.7%,12.88%,4.99%,-2.28%
CCOC(=O)c1nnsc1-c1ccc(-c2snnc2C(=O)OCC)cc1,4.36%,3.04%,-11.2%,29.27%,6.68%,-3.34%
Nc1cc(-c2ccccc2)ccc1O,13.15%,-7.9%,6.67%,17.45%,4.12%,-0.33%
